In PubChem BioAssay AID504329 (Southern Research Specialized Biocontainment Screening …, 2011):
The whole screen tested about 340,000 compounds, of which about 1,000 (0.29%) were called active. Not all results are given here. Entries with a potency or affinity are not part of this list. A number with no mark means an inactive call. Cut-off read from the data, not from the text of the source: inconclusive = inhibition above about 27% without an active follow-up result; inactive = below that.

experiment: H1N1 influenza NS1A inhibitors, functional cell based assay (AID 504329); conditions: percent inhibition, at 12.5 µM, stronger effect = higher value

Compound | inhibition [%]
CN(NC(=O)c1ccco1)c1nc2ccccc2nc1C(F)(F)F | -6.87
Cc1cc(-c2ccc(C)c(S(=O)(=O)Nc3cccc(CN4CCCC4)c3)c2)on1 | -3.07
COc1ccccc1NC(=O)Nc1ccccc1C(=O)NCCCN1CCOCC1 | -12.4
CCOc1ccc(N2CC(C(=O)N3CCCc4ccccc43)CC2=O)cc1 (configuration not stated) | 0.32
Cc1ccc(S(=O)(=O)N2CCOCC2)cc1NC(=O)C1=NN(c2ccccc2)C(=O)CC1 | -4.05
Oc1cccc(Nc2c3ccccc3nc3ccccc23)c1 | 8.39
CCN(CC)CCn1c2ccccc2c2nc3ccccc3nc21 | -13.6
Cc1ccccc1N1CCN(C2CCCN(C(=O)c3snnc3C)C2)CC1 (configuration not stated) | -10.7
O=CC1=C(N2CCOCC2)/C(=C\c2ccccc2)CC1 | -9.74
O=C1Nc2ccc(Br)cc2/C1=N\N=C\C1=C(N2CCOCC2)C(=C/c2ccccc2)/CC1 | 20.8
Cc1ccc(S(=O)(=O)CCC(=O)OCCOc2cccc(Br)c2)cc1 | -115
Cc1cccc(OCCOC(=O)c2c(-c3ccccc3)noc2C)c1 | -11.5
COc1ccc(S(=O)(=O)NCc2cccnc2)cc1NC(=O)c1ccccc1C | -8.44
CS(=O)(=O)N(CC(=O)Nc1ccccc1-c1ccccc1)c1ccc(F)cc1 | 1.39
O=C(Nc1cccc(Cl)c1)c1ccc(-n2cncn2)c([N+](=O)[O-])c1 | 2.4
CC(C(=O)OCC(=O)c1ccccc1)N1C(=O)c2ccccc2C1=O (configuration not stated) | -4.62
CC(=O)c1cc2c(cc1NC(=O)C1CCC1)OCO2 | 10.9
Cn1c(=Nc2ccc(N3CCOCC3)cc2)ccc2ccccc21 | -15.9
C/C(=N\N=c1/sc2ccccc2n1C)c1ccc(N2CCOCC2)cc1 | -7.4
Cn1c(N)c(C(=O)CSc2nnc3n2CCCCC3)c(=O)n(C)c1=O | -13.2
CCOc1ccc(CNCCCSc2ncccn2)cc1 | 4.75
CCOC(=O)N1CCN(C(=O)c2ccc3nc(-c4ccccc4)c(-c4ccccc4)nc3c2)CC1 | 2.02
Cc1ccc(C(=O)Nc2nc(-c3cccnc3)cs2)o1 | -17
Cc1ccc(-c2csc(NC(=O)c3ccc([N+](=O)[O-])o3)n2)cc1 | 6.86
O=C(Nc1nc(-c2ccccn2)cs1)c1cc2ccccc2o1 | 25.1

Compound | inhibition [%]
O=C(Nc1nc(-c2cccs2)cs1)c1ccc([N+](=O)[O-])o1 | -3.14
COc1ccccc1C(=O)Nc1ccc2c(c1)n(C)c(=O)n2C | -3.88
CC(C)CN(C(=O)c1ccc(C(F)(F)F)cc1)c1c(N)n(CC(C)C)c(=O)[nH]c1=O | -4.85
CCCCNC(=S)Nc1ccc2nc(N3CCN(CC)CC3)cc(C)c2c1 | 9.06
COc1ccc(OCCCC(=O)Nc2ccc(OC)c(S(=O)(=O)N3CCOCC3)c2)cc1 | -7.67
CNC(=O)c1ccc(Nc2nnc(C)c3ccccc23)cc1 | -2.75
O=C1NCCN1CCN1C(=O)c2ccccc2NC1c1ccccc1 (configuration not stated) | -24.1
CC(C)N1C(=O)/C(=C/c2nc3ccccc3c(=O)n2-c2ccccc2)c2ccccc21 | 27.7
CCn1c(/C=C2\C(=O)N(C(C)C)c3ccccc32)nc2ccccc2c1=O | -0.25
CC(C)Sc1cc(N2CCCC2)nc(-c2ccccc2)n1 | -8.52
COc1ccc(CNC(=O)C2CCCN2C(=O)NC2CCCCC2)cc1 (configuration not stated) | 8.99
NC1=NC(=Nc2cccc(S(N)(=O)=O)c2)c2ccccc21 | -7.83
COc1ccc(S(N)(=O)=O)cc1N(C)S(=O)(=O)c1ccccc1 | -8.33
O=CN1CCc2scc[n+]2-c2ccccc21 | -18.5
COc1ccccc1NC(=O)C/C(C)=N/NC(=O)c1ccccn1 | 12.6
C=CCNC(=S)N/N=C(\C)c1ccc(OC)cc1 | 1.71
CCCCCC(=O)N/N=C(\C)c1ccccn1 | 5.83
C/C(Cc1ccccc1)=N\NC(=O)c1ccccn1 | -7.02
COc1ccccc1NC(=S)Nc1ccccn1 | -3.02
C=CCNC(=S)N/N=C(\C)c1cccnc1 | 1.12
C/C(=N\NC(=O)CCCNc1ccc(C)cc1)c1ccccn1 | -0.81
C/C(=N\NC(=S)Nc1ccc(C)cc1)c1cccc(N)c1 | 3.24
CC1(C)Oc2ccc(C(=O)NC3CCCC3)cc2N(CC(=O)NC2CCCCC2)C1=O | -5.58
Cc1cc(C)nc(Nc2ccccc2Cl)n1 | -3.84
CN(CC(=O)Nc1ccc2c(c1)OCO2)S(=O)(=O)c1ccc(F)cc1 | 0.79

Compound | inhibition [%]
C/C(=N\NC(=S)Nc1cccc(C)c1)c1ccccc1 | 2.46
Cc1cccc(NC(=S)Nc2ccccn2)c1 | 3.18
S=C(NCc1ccccn1)Nc1cccc(Cl)c1 | 10.7
S=C(NCCc1ccccn1)Nc1cccc(Cl)c1 | -6.8
Cc1nc(-c2ccc(Cl)cc2)sc1C(=O)O | -5.39
O=C1COc2ccc(S(=O)(=O)N3CCN(c4ccccc4)CC3)cc2N1 | 6.48
CN(CC(=O)N1CCN(C2CCCCC2)CC1)S(=O)(=O)c1cccc2nsnc12 | 0.79
CC(Sc1nnc(-c2cccnc2)o1)C(=O)NC1CCCC1 (configuration not stated) | -4.28
c1cnc2ccc(-c3ccc4ncccc4c3)cc2c1 | 2.05
Nc1ccc2ncccc2c1 | 7.98
Nc1ccc(N=Nc2ccccc2)cc1 | 10.5
Nc1ccc(N=Nc2ccc(N)cc2)cc1 | -2.48
Cc1ccc2ncccc2c1 | -1.21
CC(=O)N(C)c1ccc(N=Nc2ccc3ncccc3c2)cc1 | 18.9
CC(C)CN(C(=O)c1ccc(=O)n(C)n1)c1c(N)n(Cc2ccccc2)c(=O)[nH]c1=O | -3.79
COc1ccccc1NS(=O)(=O)c1cccc(NC(=O)c2cncc(Br)c2)c1 | -6.77
COc1cccc(Oc2c(C)oc3c(CN4CCOCC4)c(O)ccc3c2=O)c1 | 8.63
Cn1c(N)c(C(=O)CSc2nc3ccccc3c(=O)n2Cc2ccccc2)c(=O)n(C)c1=O | 10.1
Cc1ccc(CNC(=O)CCC2CCCN(Cc3c(C)nn(C(C)C)c3C)C2)o1 (configuration not stated) | 7.13
Cc1ccc(Cn2c(C(CO)Nc3nc(-c4ccc(Cl)c([N+](=O)[O-])c4)cs3)nc3ccccc32)cc1 (configuration not stated) | 1.74
O=C(Cc1cccs1)Nc1nnc(SCC(=O)NC2CCCCC2)s1 | 3.29
CC(C)Nc1nc(-c2ccccc2)nnc1-c1ccccc1 | -7.91
C=CCNc1cc(C(F)(F)F)nc(-c2ccccn2)n1 | -12.7
CCN(CC)c1nc(-c2ccccn2)nc(-c2ccccc2)c1C#N | 2.62
CC(C)Nc1nc(-c2ccccn2)nc(-c2ccccc2)c1C#N | 1.07

Compound | inhibition [%]
c1ccc(-c2nc(NC3CCCC3)c3ccccc3n2)cc1 | -1.14
C=CCNc1nc(-c2ccccc2)c(C(=O)OCC)cc1C#N | 10.4
Cc1nnc(-c2ccccc2)nc1N(C)C | -13.6
Oc1ccccc1-c1nc(NC2CCCC2)c2ccccc2n1 | -9.82
CC(C)c1ccc(NC(=S)Nc2ccc3[nH]c(=O)[nH]c3c2)cc1 | 1.94
Cc1ccc(S(=O)(=O)N2CCOCC2)cc1NS(=O)(=O)c1ccc(F)c(F)c1 | -3.51
Cc1c(C(=O)Nc2ccccc2)c2cc(O)ccc2n1Cc1ccccc1 | -3.07
O=C1CCCN1CCC1CCN(C2CC(=O)N(Cc3ccc(N4CCCC4=O)cc3)C2=O)CC1 (configuration not stated) | 18.3
COc1ccc(OC)c(C(=O)CN2CCN(S(=O)(=O)c3ccc(Br)cc3)CC2)c1 | 0.97
NC(=O)c1nsc(C(=O)N(c2ccc(F)cc2)C(C(=O)NC2CCCC2)c2ccncc2)c1N (configuration not stated) | 7.29
CC1CCC2(CC1)C(Nc1cccc(Cl)c1)=NC(=S)N2CC#N (configuration not stated) | 11.2
NC(=O)c1c(NC(=O)Cn2nc(C(=O)O)c3ccccc3c2=O)sc2c1CCC2 | 0.19
CCOC(=O)c1c(NC(=O)CSc2nncn2C)sc(C)c1C | -1.87
COc1ccc(Oc2nc(-c3ccccn3)ncc2OC)cc1 | 7.31
COc1cnc(-c2ccccn2)nc1Oc1ccccc1 | 10.4
Cc1nc2c(C)cccc2c2c1COC2 | -0.38
CCOC(=O)c1sc(NC(=O)CSc2nc3c(cc2C#N)CCCCC3)c(C#N)c1C | 0.28
Cc1c(NC(=O)c2ccc(C(=O)Nc3c(C)n(C)n(-c4ccccc4)c3=O)cc2)c(=O)n(-c2ccccc2)n1C | 11.8
CCCCC[C@H]1CN(C2CCCCC2)C(=O)[C@@H]1CC(=O)NCc1ccccc1 | -4.52
Cc1ccc2[nH]c3nc(SCC#N)nnc3c2c1 | 3.03
Cc1ccc2[nH]c3nc(N/N=C/c4cccc(O)c4)nnc3c2c1 | 5.99
Cc1ccc(C)c(N(C)S(=O)(=O)c2ccc3[nH]cc(C(=O)NCCN4CCOCC4)c(=O)c3c2)c1 | 13.2
